PubChem BioAssay (NCI)
The panel holds about 83,000 compounds, 20% with a hit somewhere; the sample as a whole holds those more often.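 Note: values are percent growth. 100 is the growth of untreated cells, values between 100 and 0 indicate rising inhibition; between -100 and 0 indicates cell death.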 Unmarked numbers belong to inactive results. Active and inactive are the calls of the source. Rule for the calls: active = growth percent below 10; inactive = the rest.

These compounds were tested on T-47D breast (assay: NCI-60 one-dose screen, 48 h (100 = growth as untreated, 0 = no growth, -100 = all killed)). Conditions: 10 µM unless noted.
Work on `COC(=O)c1cc2oc(/C=N\NC(=O)c3cc4oc(C)c(C)c4[nH]3)cc2[nH]1` yielded a growth of 90.2%.
In the case of `COc1cccc(-c2nc(-c3ccc(N)cc3)co2)c1`, the growth was 105%.
For `CC(=O)c1nn(-c2ccccc2)c(=Nc2ccccc2)cc1C`, the growth was 88.2%.
For `COc1cc(/C=C2\CN(S(=O)(=O)c3ccc(C)cc3)C/C(=C\c3cc(CN4CCOCC4)c(O)c(OC)c3)C2=O)cc(CN2CCOCC2)c1O`, the growth was 63.9%.
In the case of `CCOc1cc(/C=C/C(=O)C(C(=O)/C=C/c2ccc(OC(=O)CNc3nnc(C)s3)c(OCC)c2)C(=O)CNc2nnc(C)s2)ccc1OC(=O)CNc1nnc(C)s1`, the growth was 68.2%.
`O=C(N/N=C/c1cccc([N+](=O)[O-])c1)c1ccc(Br)o1` was tested, and the growth was 83.4%.
In the case of `O=C(CN1CCN(c2ccc(Cl)cc2)CC1)N1CCN(c2nnc(-c3ccccc3)c(-c3ccccc3)n2)CC1`, the growth was 19.7%.
In the case of `O=C1CNc2cc(Cl)ccc2N1`, the growth was 99.5%.
`Cc1cnc2nc(-c3ccc(N(C)C)cc3)cn2c1` gave a growth of 89.8%.
`CCCCNCCCN(CCCC)CCCNCCCC` showed a growth of 105%.
For `C/C(=C\CCc1ccoc1)CC/C=C(\C)CCCC1COC(=O)C1` (stereo not drawn), the growth was 87.7%.
`O=C(c1ccccc1)c1ccc(Oc2ccc([N+](=O)[O-])cc2[N+](=O)[O-])cc1` showed a growth of 66.1%.
`OCCN1CCN(CCCN2c3ccccc3Sc3ccc(C(F)(F)F)cc32)CC1` was tested, and the growth was 54.5%.
With `COP(=O)(OC)C(c1ccc(O)cc1)(c1ccc(O)cc1)c1ccc(O)cc1` the growth was 104%.
In the case of `CC(=O)N1N=C(c2ccc(Nc3nc(NCCO)nc(NCCO)n3)cc2)CC1c1ccc(Cl)cc1` (stereo not drawn), the growth was 66.2%.
For `[N-]=[N+]=NCc1cccc(/C(O)=C/C(=O)C(=O)O)c1`, the growth was 86.6%.
With `O=C(COc1cccc(/C=C2\Cc3ccccc3C2=O)c1)c1ccc(Cl)cc1` the growth was 80%.
`O=[N+]([O-])c1ccc(N=Nc2c(Cl)cc(O)cc2Cl)cc1` was tested, and the growth was 4.24% (active).
In the case of `O=c1c2ccccc2c2nccn2c2cc(Cl)ccc12`, the growth was 84.6%.
In the case of `CCN(CC)CCCCCCCNc1c2ccc(Cl)cc2nc2ccc(OC)cc12`, the growth was -42.3% (active).
`COc1cccc(C2=NN(C(C)=O)C(c3cc(OC)c(OC)c(OC)c3)C2)c1` (stereo not drawn) showed a growth of 35.2%.
Compound `O=C(c1ccccc1)C(CN1CCCCC1)c1ccccc1` (stereo not drawn) has a growth of 34.9%.
With `Nc1ccn(C2O[C@H](CO)[C@@H](O)[C@@H]2O)c(=O)n1` (stereo partly drawn) the growth was 80.5%.
`O=C(Nc1cccc(Cl)c1)Nc1cccc(Cl)c1` was tested, and the growth was 19.4%.
In the case of `COc1cccc(N2CCN(c3cccc(C)n3)CC2)c1`, the growth was 115%.
Work on `Cc1cn(C(C=O)OC(C=O)CO)c(=O)[nH]c1=O` (stereo not drawn) yielded a growth of 99.6%.
`CCOC(=O)CCC(=O)O[C@H]1[C@H](O[C@@H]2[C@@H](C)[C@H](O[C@H]3C[C@@](C)(OC)[C@@H](O)[C@H](C)O3)[C@@H](C)C(=O)O[C@H](CC)[C@@](C)(O)[C@H](O)[C@@H](C)C(=O)[C@H](C)C[C@@]2(C)O)O[C@H](C)C[C@@H]1N(C)C` was tested, and the growth was 97.1%.
`O=C(CNc1ccc2c(c1)C(=O)c1ccccc1C2=O)Nc1ccc2c(c1)C(=O)c1ccccc1C2=O` was tested, and the growth was -65.5% (active).
With `O=c1[nH]c(N2CCC(Cc3ccccc3)CC2)nc2sc3c(c12)CCCC3` the growth was 96.6%.
With `Cn1cc(NC(=O)Nc2cc(C(=O)O)n(C)c2)cc1C(=O)O` the growth was 107%.
For `O=C(CN1CCN(c2ccc(Cl)cc2)CC1)N1CCN(c2nnc(-c3ccc(Cl)cc3)c(-c3ccc(Cl)cc3)n2)CC1`, the growth was 52.4%.
`O=C(Nc1ccc(Cl)cc1)Nc1ccccc1CNc1nc(Nc2ccc(OCCN3CCCC3)cc2)ncc1Cl` gave a growth of 105%.
For `CCCCCCCCCCOC(C)=O`, the growth was 100%.
`CCN(CC)CCNCC(=O)Oc1ccc(/C=C/C(=O)CC(=O)/C=C/c2ccc(OC(=O)CNCCN(CC)CC)c(OC)c2)cc1OC` was tested, and the growth was 26.6%.
`CC(=O)N1N=C(c2ccc(C(F)(F)F)cc2)CC1c1ccc2c(c1)OCO2` (stereo not drawn) gave a growth of 86.2%.
Work on `O=C1CSC(c2ccccc2O)N1c1nnc(Cn2ccnc2)o1` (stereo not drawn) yielded a growth of 60.6%.
With `O=C(/C=C/c1cccc(Nc2ccnc3cc(Cl)ccc23)c1)c1ccc(Cl)cc1` the growth was 39.8%.
Work on `CC(NNC(=S)N1CCCCCC1)c1ccc2ccccc2n1` (stereo not drawn) yielded a growth of 29.8%.
For `O=C(Nc1nc(-c2ccc(Cl)cc2)cs1)c1cc(-c2ccc(Br)cc2)nc2ccc(Cl)cc12`, the growth was 53%.

What follows are compounds tested on BT-549 breast in the same assay as above. Conditions: 10 µM unless noted.
Compound `COC(=O)c1cc2oc(/C=N\NC(=O)c3cc4oc(C)c(C)c4[nH]3)cc2[nH]1` has a growth of 91.3%.
`COc1cccc(-c2nc(-c3ccc(N)cc3)co2)c1` was tested, and the growth was 110%.
With `CC(=O)c1nn(-c2ccccc2)c(=Nc2ccccc2)cc1C` the growth was 99%.
For `COc1cc(/C=C2\CN(S(=O)(=O)c3ccc(C)cc3)C/C(=C\c3cc(CN4CCOCC4)c(O)c(OC)c3)C2=O)cc(CN2CCOCC2)c1O`, the growth was -21.8% (active).
In the case of `CCOc1cc(/C=C/C(=O)C(C(=O)/C=C/c2ccc(OC(=O)CNc3nnc(C)s3)c(OCC)c2)C(=O)CNc2nnc(C)s2)ccc1OC(=O)CNc1nnc(C)s1`, the growth was -56.2% (active).
With `O=C(N/N=C/c1cccc([N+](=O)[O-])c1)c1ccc(Br)o1` the growth was 103%.
`O=C(CN1CCN(c2ccc(Cl)cc2)CC1)N1CCN(c2nnc(-c3ccccc3)c(-c3ccccc3)n2)CC1` gave a growth of 44.9%.
For `O=C1CNc2cc(Cl)ccc2N1`, the growth was 97.7%.
In the case of `Cc1cnc2nc(-c3ccc(N(C)C)cc3)cn2c1`, the growth was 112%.
For `CCCCNCCCN(CCCC)CCCNCCCC`, the growth was 97.2%.
Work on `C/C(=C\CCc1ccoc1)CC/C=C(\C)CCCC1COC(=O)C1` (stereo not drawn) yielded a growth of 108%.
In the case of `O=C(c1ccccc1)c1ccc(Oc2ccc([N+](=O)[O-])cc2[N+](=O)[O-])cc1`, the growth was -1.35% (active).
`OCCN1CCN(CCCN2c3ccccc3Sc3ccc(C(F)(F)F)cc32)CC1` showed a growth of 53%.
With `COP(=O)(OC)C(c1ccc(O)cc1)(c1ccc(O)cc1)c1ccc(O)cc1` the growth was 133%.
With `CC(=O)N1N=C(c2ccc(Nc3nc(NCCO)nc(NCCO)n3)cc2)CC1c1ccc(Cl)cc1` (stereo not drawn) the growth was 87.9%.
For `[N-]=[N+]=NCc1cccc(/C(O)=C/C(=O)C(=O)O)c1`, the growth was 113%.
With `O=C(COc1cccc(/C=C2\Cc3ccccc3C2=O)c1)c1ccc(Cl)cc1` the growth was 99.4%.
For `O=[N+]([O-])c1ccc(N=Nc2c(Cl)cc(O)cc2Cl)cc1`, the growth was -33.6% (active).
In the case of `O=c1c2ccccc2c2nccn2c2cc(Cl)ccc12`, the growth was 89%.
For `CCN(CC)CCCCCCCNc1c2ccc(Cl)cc2nc2ccc(OC)cc12`, the growth was -20.9% (active).
In the case of `COc1cccc(C2=NN(C(C)=O)C(c3cc(OC)c(OC)c(OC)c3)C2)c1` (stereo not drawn), the growth was 7.16% (active).
With `O=C(c1ccccc1)C(CN1CCCCC1)c1ccccc1` (stereo not drawn) the growth was 83.8%.
In the case of `Nc1ccn(C2O[C@H](CO)[C@@H](O)[C@@H]2O)c(=O)n1` (stereo partly drawn), the growth was 81.2%.
`O=C(Nc1cccc(Cl)c1)Nc1cccc(Cl)c1` gave a growth of 96.7%.
`COc1cccc(N2CCN(c3cccc(C)n3)CC2)c1` was tested, and the growth was 105%.
For `Cc1cn(C(C=O)OC(C=O)CO)c(=O)[nH]c1=O` (stereo not drawn), the growth was 107%.
Work on `CCOC(=O)CCC(=O)O[C@H]1[C@H](O[C@@H]2[C@@H](C)[C@H](O[C@H]3C[C@@](C)(OC)[C@@H](O)[C@H](C)O3)[C@@H](C)C(=O)O[C@H](CC)[C@@](C)(O)[C@H](O)[C@@H](C)C(=O)[C@H](C)C[C@@]2(C)O)O[C@H](C)C[C@@H]1N(C)C` yielded a growth of 97.3%.
With `O=C(CNc1ccc2c(c1)C(=O)c1ccccc1C2=O)Nc1ccc2c(c1)C(=O)c1ccccc1C2=O` the growth was -80.4% (active).
With `O=c1[nH]c(N2CCC(Cc3ccccc3)CC2)nc2sc3c(c12)CCCC3` the growth was 109%.
With `Cn1cc(NC(=O)Nc2cc(C(=O)O)n(C)c2)cc1C(=O)O` the growth was 125%.
In the case of `O=C(CN1CCN(c2ccc(Cl)cc2)CC1)N1CCN(c2nnc(-c3ccc(Cl)cc3)c(-c3ccc(Cl)cc3)n2)CC1`, the growth was 89.3%.
In the case of `O=C(Nc1ccc(Cl)cc1)Nc1ccccc1CNc1nc(Nc2ccc(OCCN3CCCC3)cc2)ncc1Cl`, the growth was 77.6%.
With `CCCCCCCCCCOC(C)=O` the growth was 118%.
For `CCN(CC)CCNCC(=O)Oc1ccc(/C=C/C(=O)CC(=O)/C=C/c2ccc(OC(=O)CNCCN(CC)CC)c(OC)c2)cc1OC`, the growth was -49.4% (active).
For `CC(=O)N1N=C(c2ccc(C(F)(F)F)cc2)CC1c1ccc2c(c1)OCO2` (stereo not drawn), the growth was 93.7%.
Compound `O=C1CSC(c2ccccc2O)N1c1nnc(Cn2ccnc2)o1` (stereo not drawn) has a growth of 64.5%.
`O=C(/C=C/c1cccc(Nc2ccnc3cc(Cl)ccc23)c1)c1ccc(Cl)cc1` gave a growth of 54.3%.
Compound `CC(NNC(=S)N1CCCCCC1)c1ccc2ccccc2n1` (stereo not drawn) has a growth of 66.6%.
`O=C(Nc1nc(-c2ccc(Cl)cc2)cs1)c1cc(-c2ccc(Br)cc2)nc2ccc(Cl)cc12` was tested, and the growth was -15.9% (active).
